Screening data (PubChem)
HSF1 inh – HSF1 inhibition | AID 2098 | NIH3T3-HGL HSE-luciferase, MG132-induced, luminescence 8 h; active compounds read low | activity change, negative = inhibition, % at 7.5 µM (by protocol) | actives 0.77% (n = 300,000);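 active means more than half of replicate wells show activity change below -50%, luminescence cut by over half; inconclusive means some wells, but at most half, below -50%; inactive means no replicate well below -50%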;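 further: luciferase reports HSF-1 transcriptional activity via heat shock element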
FXN GAA850 act – activators of GAA850 frataxin (FXN) promoter; HEK293 lucGAA850 FXN promoter luciferase reporter, 24 h; percent of 10 µM SAHA response; activation, % at 6 µM; actives 0.56% (n = 360,000); AID 540364;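 active means activation above the average of all compounds screened plus 3 SD, cutoff fixed separately per campaign, cut at about 7.5% in these data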
HSP90 refold inh – inhibitors of HSP90 luciferase refolding in rabbit reticulocyte lysate. luciferase refolding luminescence, 3 h. inhibition, % at 5.6 µM. actives 0.91% (n = 290,000). AID 1789;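 active means inhibition above the screen-wide mean plus 3 SD, computed separately per campaign, cut at about 16% in these data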;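 further: inhibitors lower the luminescence because luciferase stays unfolded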
AHR act – activators of human aryl hydrocarbon receptor | AHR-responsive luciferase reporter cells, luminescence | activation, % at 5 µM | actives 2.5% (n = 320,000) | AID 2796; in the data active means activation above about 47%
DAX1 inh – inhibitors of human orphan nuclear receptor DAX1 (NR0B1) | HEK293 Gal4-DAX1 luciferase reporter, luminescence | P51843 | actives 0.99% (n = 340,000) | AID 504766 | inhibition, % at 6.75 µM;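 active means inhibition above the mean over all tested compounds plus 3 SD, cut at about 4.2% in these data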;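 further: inhibition shows as a rise in luminescence from relieved DAX1 repression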
HSF1 activator – increases HSF-1 driven luciferase reporter signal; NIH3T3-HGL HSF-1 luciferase reporter, MG132, 8 h; 100% = twice DMSO control signal; actives 1.7% (n = 300,000); activation, % at 9 µM; AID 504408;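 active means mean replicate activation of at least 50% with a set share of replicates each reaching 50%; inconclusive means only one of those two conditions met; inactive means mean below 50% and too few replicates reaching it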
HSP90 confirm – HSP90 inhibition, confirmation assay; shares compounds with HSP90 refold inh; rabbit reticulocyte lysate, luciferase refolding luminescence, 3 h; inhibition, % at 5.9 µM; actives 64% (n = 2,300); AID 1846; in the data active means inhibition above about 18%
luciferase ctr – firefly luciferase inhibition, HSP90 counter-screen. shares compounds with HSP90 refold inh. inhibition, % at 5.9 µM. AID 1847. purified native firefly luciferase, luminescence. actives 48% (n = 2,300);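 active means inhibition above the mean inhibition of all tested sample wells plus 3 SD, cut at about 10% in these data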
Target sequence (P08659 whole entry, looked up): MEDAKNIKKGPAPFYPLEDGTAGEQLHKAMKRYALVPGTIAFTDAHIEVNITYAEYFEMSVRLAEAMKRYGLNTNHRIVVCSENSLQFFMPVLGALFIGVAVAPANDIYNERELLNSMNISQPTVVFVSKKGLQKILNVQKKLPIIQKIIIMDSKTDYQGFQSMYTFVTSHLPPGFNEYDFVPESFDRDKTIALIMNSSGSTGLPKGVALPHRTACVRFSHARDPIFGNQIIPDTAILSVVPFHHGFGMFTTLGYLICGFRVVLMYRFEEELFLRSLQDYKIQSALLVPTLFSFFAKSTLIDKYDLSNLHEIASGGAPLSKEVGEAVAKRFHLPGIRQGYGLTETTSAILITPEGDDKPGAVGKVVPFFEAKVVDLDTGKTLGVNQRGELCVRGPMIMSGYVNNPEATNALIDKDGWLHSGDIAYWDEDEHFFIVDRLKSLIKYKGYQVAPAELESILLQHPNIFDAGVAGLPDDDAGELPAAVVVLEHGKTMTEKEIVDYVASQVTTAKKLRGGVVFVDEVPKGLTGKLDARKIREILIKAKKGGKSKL
A number is an active result; n = inactive; u = inconclusive; x = no result shown. A selection: hits, their analogues and other compounds. The true share with any hit is near 5.9%.

SMILES | HSF1 inh | FXN GAA850 act | HSP90 refold inh | AHR act | DAX1 inh | HSF1 activator | HSP90 confirm | luciferase ctr
O=C(c1ccco1)N1CCN(C(=O)c2ccc(CS(=O)c3ccc(F)cc3)o2)CC1 (stereo unspecified) | n | n | n | n | n | n | x | x
CC1=CCC2C(=O)N(c3cccc(C(=O)Nc4ccccc4Cl)c3)C(=O)C2C1 (stereo unspecified) | n | n | n | n | n | n | x | x
COC(=O)Nc1cc([N+](=O)[O-])ccc1OC | n | n | n | n | n | n | x | x
O=C(CSc1nc2ccccc2c(=O)n1NC(=O)c1ccccc1)c1ccccc1 | n | n | 36.5 | n | n | n | n | n
Cc1ccc(C(=O)/C=C2\NCC(C)NC2=O)cc1 (stereo unspecified) | n | n | 37.4 | n | n | n | 56.2 | 43.1
CC1Sc2ccc(S(=O)(=O)CCC(=O)N3CCCCC3)cc2NC1=O (stereo unspecified) | n | n | n | n | n | n | x | x
Cc1cc(Cl)ccc1C(O)c1ncc(-c2ccccc2Cl)[nH]1 (stereo unspecified) | x | n | x | x | x | x | x | x
N#Cc1cc2cc3c(cc2nc1SCC(=O)N1CCOCC1)OCCO3 | u | n | 20.8 | n | n | n | 16.6 | n
O=C1COc2ccc3ccccc3c21 | n | n | 24.9 | n | n | n | n | n
COc1ccccc1-c1ccc(C(=O)O)o1 | n | n | 46.3 | n | n | n | 53.9 | n
Cn1nc(N)c2c(-c3ccc(Cl)cc3)c(C#N)c(N)nc21 | n | n | n | n | n | n | x | x
COc1c(C)cc(C(O)c2ncc(-c3cccc(F)c3)[nH]2)cc1C (stereo unspecified) | x | n | x | x | x | x | x | x
CC(C)(C)c1ccc(C(=O)NC(=S)Nc2nc3c(s2)CCCC3)cc1 | -59 | n | 24 | n | n | n | 57 | 38
Cc1cc2n(n1)C(c1ccccc1)Nc1ccccc1-2 (stereo unspecified) | x | n | n | n | n | x | x | x
Cc1nc(NC(=O)c2ccccc2)sc1-c1csc(Nc2cccc(Cl)c2)n1 | n | x | 42 | n | x | n | 27 | n
CCn1ncc(C(=O)Nc2ccccc2C)c1C | n | n | n | n | n | n | x | x
Cc1ccc2c(c1)=N/C(=N\c1[nH]c(O)c3ccccc13)N=2 | x | n | x | x | n | x | x | x
CC(C)c1ccc(COc2ccc(C(=O)N3CCOCC3)cc2)cc1 | n | n | n | n | n | n | x | x
CCCc1ccc(C(O)c2ncc(-c3ccccc3C)[nH]2)cc1 (stereo unspecified) | x | n | x | x | x | x | x | x
C=CCn1c(C)cc(C(=O)COC(=O)[C@@H](NC(=O)c2ccccc2Cl)C(C)C)c1C | -60.5 | n | 26.6 | n | n | n | 53.7 | 43.1
Cc1cccc(OCc2nc3ccccc3n2C)c1 | n | n | n | n | n | n | x | x
COc1cccc(C(=O)Nc2nc3ccccc3[nH]2)c1 | n | n | 27 | n | n | n | 67 | 56
CCc1ccc(S(=O)(=O)/N=C2\C=C(Nc3cccc(C(=O)O)c3)C(=O)c3ccccc32)cc1 | n | n | 69 | n | n | n | 82 | n
Cc1nc(N)sc1-c1csc(Nc2cccc(O)c2)n1 | n | n | 31 | 71 | n | n | n | n
COC(=O)c1ccc(CNC(=O)c2ccc(OC)c(S(=O)(=O)NC3CC3)c2)cc1 | x | n | x | x | n | x | x | x
SMILES | HSF1 inh | FXN GAA850 act | HSP90 refold inh | AHR act | DAX1 inh | HSF1 activator | HSP90 confirm | luciferase ctr
Cc1nc(CS(=O)(=O)c2ccc(Cl)cc2)sc1C(=O)O | n | n | 32.5 | n | n | n | 48.7 | n
COCC1CCCCN1C(=O)c1ccc2nc(Cc3ccc(OC)c(OC)c3)oc2c1 (stereo unspecified) | n | n | n | n | n | n | x | x
Cc1cc(C(=O)COC(=O)c2cccn2C)c(C)n1Cc1ccco1 | n | n | 40 | n | n | n | 66 | 66
COc1ccc(Nc2nc(C(=O)N(CCO)Cc3ccccc3)cs2)cc1 | n | n | n | n | n | n | x | x
COc1cc(OC)cc(C(=O)NCC(=O)OCC(=O)Nc2cc(S(C)(=O)=O)ccc2Cl)c1 | n | n | 26.7 | n | n | n | n | n
Cc1c(/C(O)=C2\C(=O)C(=O)N(CCN(C)C)C2c2ccco2)cnn1-c1ccccc1 (stereo unspecified) | n | n | 52 | n | n | n | 21 | 10
C[C@H](NC(CCc1ccccc1)C(=O)O)C(=O)N1CCC[C@H]1C(=O)O (stereo partly specified) | n | x | x | n | x | n | x | x
CC(=O)CSc1ccc(-c2nc3cc(C)c(C)cc3[nH]2)cn1 | n | n | 68.9 | n | n | n | 91.0 | 56.6
CN1N=C2c3ccccc3CCCC2C1c1ccc(F)cc1 (stereo unspecified) | n | n | 18 | 49 | n | n | n | n
COc1ccc(/C=N/Nc2ccccn2)cc1OC | n | n | n | n | x | n | x | x
Cc1ccc(N2Cc3ccccc3C2=O)cc1 | n | n | 31 | n | 5.4 | n | 37 | 28
Cc1cc(NO)nc(-c2ccc(Br)cc2)n1 | n | n | 81 | n | n | n | 79 | n
Cc1cccc(C(=O)Nc2ccc3c(c2)ncn3C)c1 | n | n | n | n | n | n | x | x
CCN(CC(=O)Nc1ccc2c(c1)OCCO2)CC(=O)Nc1ccc(C)c(S(=O)(=O)N(C)C)c1 | x | n | x | n | n | x | x | x
CCN(CC(=O)NCc1ccc(F)cc1)C(=O)c1cccnc1SC | n | n | n | n | n | n | x | x
Cc1cccc(NC(=O)c2sc3nc(-c4ccccc4)cn3c2C)n1 | n | n | 27 | n | n | n | n | n
CC(=O)NC(c1ccccc1)c1cc(Cl)c2cccnc2c1O (stereo unspecified) | -82.8 | n | 18.2 | n | n | n | n | n
Cc1ccccc1-n1ncc2c(SCC(=O)NC3CCCC3)ncnc21 | n | n | n | n | n | n | x | x
CN(CC(=O)Nc1ccccc1C(F)(F)F)C(=O)C1CCN(C(=O)c2ccc(Cl)cc2)CC1 | n | n | x | n | n | n | x | x
CCc1ccc(S(=O)(=O)/N=C2\C=C(Nc3ccc(O)cc3)C(=O)c3ccccc32)cc1 | -95 | n | 31 | n | n | n | 72 | n
NC(N)=Nc1nc2ccccc2o1 | n | n | n | n | n | n | x | x
CC(=O)c1ccc(NC(=O)c2cnn3ccccc23)cc1 | u | n | 41.8 | n | n | n | 62.7 | 11.9
Cc1cc2ccccc2n1CCNC(=O)c1ccccc1 | n | n | 40.5 | n | n | n | 51.4 | n
O=C(NCc1ccccc1)C(c1cccs1)N(C(=O)c1csnn1)C1CC1 (stereo unspecified) | n | n | n | n | n | n | x | x
COc1cc(/C=N/NS(=O)(=O)c2ccc(C)cc2)ccc1OCc1ccc(C(=O)O)cc1 | -75 | n | 65 | n | n | n | n | n
COc1ccc(/C=N/Nc2nonc2N)cc1OC | n | n | n | n | n | n | x | x
Cc1cccc(C=Nc2ccccc2C(N)=O)c1 | n | n | n | n | n | n | x | x
